In the supplement of paper PMC6992640:

tested on: WHIM30 (cells of a triple-negative basal-like breast cancer xenograft); assay: cell viability of combination (% of vehicle); higher = less cytotoxic; settings: 1 µM; 72 h; partner dose: 10 nM
Protocol: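 PDX cells were treated for 72 h with each drug at 1 µM plus carfilzomib (10 nM; 100 nM for WHIM2). Luciferase viability is expressed as percent of vehicle.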

Compared with `CCOc1cc2ncc(C#N)c(Nc3ccc(OCc4ccccn4)c(Cl)c3)c2cc1NC(=O)C=CCN(C)C` [Neratinib (HKI-272)] + CC(C)C[C@H](NC(=O)[C@H](CCc1ccccc1)NC(=O)CN1CCOCC1)C(=O)N[C@@H](Cc1ccccc1)C(=O)N[C@@H](CC(C)C)C(=O)[C@@]1(C)CO1 [Carfilzomib], `COc1cc(Nc2c(C#N)cnc3cc(OCCCN4CCN(C)CC4)c(OC)cc23)c(Cl)cc1Cl` [Bosutinib (SKI-606)] + CC(C)C[C@H](NC(=O)[C@H](CCc1ccccc1)NC(=O)CN1CCOCC1)C(=O)N[C@@H](Cc1ccccc1)C(=O)N[C@@H](CC(C)C)C(=O)[C@@]1(C)CO1 [Carfilzomib] is higher in “cell viability of combination” value: 17.5 for the first, 20.9 for the second.

Going from `Cc1c(Cl)cccc1Nc1ccccc1C(=O)O` [Tolfenamic Acid] + CC(C)C[C@H](NC(=O)[C@H](CCc1ccccc1)NC(=O)CN1CCOCC1)C(=O)N[C@@H](Cc1ccccc1)C(=O)N[C@@H](CC(C)C)C(=O)[C@@]1(C)CO1 [Carfilzomib] to `Nc1c(CC(=O)[O-])cccc1C(=O)c1ccccc1.O.[Na+]` [Amfenac Sodium Monohydrate] + CC(C)C[C@H](NC(=O)[C@H](CCc1ccccc1)NC(=O)CN1CCOCC1)C(=O)N[C@@H](Cc1ccccc1)C(=O)N[C@@H](CC(C)C)C(=O)[C@@]1(C)CO1 [Carfilzomib], the “cell viability of combination” value rises from 20.7 to 23.7.

First: CCCCCCCCCCCC1=C(O)C(=O)C=C(O)C1=O [Embelin] + CC(C)C[C@H](NC(=O)[C@H](CCc1ccccc1)NC(=O)CN1CCOCC1)C(=O)N[C@@H](Cc1ccccc1)C(=O)N[C@@H](CC(C)C)C(=O)[C@@]1(C)CO1 [Carfilzomib]
Second: CCc1oc2ccccc2c1C(=O)c1cc(Br)c(O)c(Br)c1 [Benzbromarone] + CC(C)C[C@H](NC(=O)[C@H](CCc1ccccc1)NC(=O)CN1CCOCC1)C(=O)N[C@@H](Cc1ccccc1)C(=O)N[C@@H](CC(C)C)C(=O)[C@@]1(C)CO1 [Carfilzomib]
The “cell viability of combination” value of the first is lower: 17.7 for the first, 20.1 for the second.

First: CC(C)(C)NC(=O)C1CC2CCCCC2CN1CC(O)C(Cc1ccccc1)NC(=O)C(CC(N)=O)NC(=O)c1ccc2ccccc2n1.CS(=O)(=O)O (stereo not given) [Saquinavir mesylate] + CC(C)C[C@H](NC(=O)[C@H](CCc1ccccc1)NC(=O)CN1CCOCC1)C(=O)N[C@@H](Cc1ccccc1)C(=O)N[C@@H](CC(C)C)C(=O)[C@@]1(C)CO1 [Carfilzomib]
Second: CC1=C(C(=O)OC(C)C)C(c2cccc([N+](=O)[O-])c2)C(C(=O)OC2CN(C(c3ccccc3)c3ccccc3)C2)=C(N)N1 (stereo not given) [Azelnidipine] + CC(C)C[C@H](NC(=O)[C@H](CCc1ccccc1)NC(=O)CN1CCOCC1)C(=O)N[C@@H](Cc1ccccc1)C(=O)N[C@@H](CC(C)C)C(=O)[C@@]1(C)CO1 [Carfilzomib]
The “cell viability of combination” value of the first is higher: 22.9 for the first, 14.5 for the second.

Compared with `C#Cc1cccc(Nc2ncnc3cc(OCCOC)c(OCCOC)cc23)c1.Cl` [Erlotinib Hydrochloride] + CC(C)C[C@H](NC(=O)[C@H](CCc1ccccc1)NC(=O)CN1CCOCC1)C(=O)N[C@@H](Cc1ccccc1)C(=O)N[C@@H](CC(C)C)C(=O)[C@@]1(C)CO1 [Carfilzomib], `COc1cc2nccc(Oc3ccc(NC(=O)Nc4cc(C)on4)c(Cl)c3)c2cc1OC` [Tivozanib (AV-951)] + CC(C)C[C@H](NC(=O)[C@H](CCc1ccccc1)NC(=O)CN1CCOCC1)C(=O)N[C@@H](Cc1ccccc1)C(=O)N[C@@H](CC(C)C)C(=O)[C@@]1(C)CO1 [Carfilzomib] is lower in “cell viability of combination” value: 26.3 for the first, 18.1 for the second.

First: CCc1c(Cl)c(O)c(Cl)c(O)c1C(=O)OC1C(C)OC(OCC2=CC=CCC(O)C(C)=CC(CC)C(OC3OC(C)(C)C(OC(=O)C(C)C)C(O)C3O)C(C)=CC(C)=CCC(C(C)O)OC2=O)C(OC)C1O (stereo not given) [Fidaxomicin] + CC(C)C[C@H](NC(=O)[C@H](CCc1ccccc1)NC(=O)CN1CCOCC1)C(=O)N[C@@H](Cc1ccccc1)C(=O)N[C@@H](CC(C)C)C(=O)[C@@]1(C)CO1 [Carfilzomib]
Second: COc1cccc2c1C(=O)c1c(O)c3c(c(O)c1C2=O)C[C@@](O)(C(C)=O)C[C@@H]3O[C@H]1C[C@H](N)[C@H](O)[C@H](C)O1.Cl [Daunorubicin HCl] + CC(C)C[C@H](NC(=O)[C@H](CCc1ccccc1)NC(=O)CN1CCOCC1)C(=O)N[C@@H](Cc1ccccc1)C(=O)N[C@@H](CC(C)C)C(=O)[C@@]1(C)CO1 [Carfilzomib]
The “cell viability of combination” value of the first is higher: 21.2 for the first, 4.41 for the second.

Going from `COc1ccc(CN2CCN(C(c3ccc(F)cc3)c3ccc(F)cc3)CC2)c(OC)c1OC.Cl.Cl` [Lomerizine HCl] + CC(C)C[C@H](NC(=O)[C@H](CCc1ccccc1)NC(=O)CN1CCOCC1)C(=O)N[C@@H](Cc1ccccc1)C(=O)N[C@@H](CC(C)C)C(=O)[C@@]1(C)CO1 [Carfilzomib] to `CC(C)COc1ccc(CNC(=O)N(Cc2ccc(F)cc2)C2CCN(C)CC2)cc1` [Pimavanserin] + CC(C)C[C@H](NC(=O)[C@H](CCc1ccccc1)NC(=O)CN1CCOCC1)C(=O)N[C@@H](Cc1ccccc1)C(=O)N[C@@H](CC(C)C)C(=O)[C@@]1(C)CO1 [Carfilzomib], the “cell viability of combination” value rises from 15.6 to 15.8.

First: C=C1C(=CC=C2CCCC3(C)C2CCC3C(C)CCCC(C)C)CC(O)CC1O (stereo not given) [Alfacalcidol] + CC(C)C[C@H](NC(=O)[C@H](CCc1ccccc1)NC(=O)CN1CCOCC1)C(=O)N[C@@H](Cc1ccccc1)C(=O)N[C@@H](CC(C)C)C(=O)[C@@]1(C)CO1 [Carfilzomib]
Second: CC1(COc2ccc3c(c2)ncn3-c2ccc3cccc(N4CCC(N)CC4)c3n2)COC1 + CC(C)C[C@H](NC(=O)[C@H](CCc1ccccc1)NC(=O)CN1CCOCC1)C(=O)N[C@@H](Cc1ccccc1)C(=O)N[C@@H](CC(C)C)C(=O)[C@@]1(C)CO1 [Carfilzomib]
The “cell viability of combination” value of the first is lower: 16.6 for the first, 64.3 for the second.

Compared with `CNC(=O)c1cc(Oc2ccc(NC(=O)Nc3ccc(Cl)c(C(F)(F)F)c3)cc2)ccn1.Cc1ccc(S(=O)(=O)O)cc1` [Sorafenib Tosylate] + CC(C)C[C@H](NC(=O)[C@H](CCc1ccccc1)NC(=O)CN1CCOCC1)C(=O)N[C@@H](Cc1ccccc1)C(=O)N[C@@H](CC(C)C)C(=O)[C@@]1(C)CO1 [Carfilzomib], `COc1cc(C(=O)O)ccc1NC(=O)C1NC(CC(C)(C)C)C(C#N)(c2ccc(Cl)cc2F)C1c1cccc(Cl)c1F` (stereo not given) + CC(C)C[C@H](NC(=O)[C@H](CCc1ccccc1)NC(=O)CN1CCOCC1)C(=O)N[C@@H](Cc1ccccc1)C(=O)N[C@@H](CC(C)C)C(=O)[C@@]1(C)CO1 [Carfilzomib] is higher in “cell viability of combination” value: 19.5 for the first, 23.5 for the second.

Going from `Clc1ccc(C(Cn2ccnc2)OCc2ccc(Sc3ccccc3)cc2)c(Cl)c1.O=[N+]([O-])O` (stereo not given) [Fenticonazole Nitrate] + CC(C)C[C@H](NC(=O)[C@H](CCc1ccccc1)NC(=O)CN1CCOCC1)C(=O)N[C@@H](Cc1ccccc1)C(=O)N[C@@H](CC(C)C)C(=O)[C@@]1(C)CO1 [Carfilzomib] to `Nc1ccn(C2OC(CO)C(O)C2O)c(=O)n1` (stereo not given) [Cytarabine] + CC(C)C[C@H](NC(=O)[C@H](CCc1ccccc1)NC(=O)CN1CCOCC1)C(=O)N[C@@H](Cc1ccccc1)C(=O)N[C@@H](CC(C)C)C(=O)[C@@]1(C)CO1 [Carfilzomib], the “cell viability of combination” value falls from 21.1 to 19.3.
